Results reported in PubChem BioAssay (Tox21).
Where “and” joins values, the source holds several entries; their conditions need not be identical. Equal values may be shown once. Results filed as inconclusive are left out. Where a call stands in place of a potency, no number is given. Calls of active or inactive are those of the source. Unless noted, calls come from the whole dose curve; as a rule, active = well fitted curve in the direction sought with a large enough effect in the repeat runs; inconclusive = weak or mixed curves; inactive = no such curve, though single readings can be large; an effect the other way counts as inactive or inconclusive.

Experiments:
[1] = qHTS assay for small molecule agonists of the p53 signaling pathway (AID 651631; calls by dose curve; note: nearly all actives have a fitted effect of over 15% in size; note: potency is the fitted concentration of half-maximal effect)
Summary of the method: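 Read-out is beta-lactamase FRET fluorescence measured 2 h after substrate addition at room temperature, in HCT-116 cells with a p53 response element-driven reporter exposed to compounds for 16 h at 37 °C.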

[2] = qHTS assay for small molecules that induce genotoxicity in human embryonic kidney cells expressing luciferase-tagged ATAD5 (AID 651632); note: nearly all actives have a fitted effect of over 15% in size
Summary of the method: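 Test compounds were delivered by pin tool onto HEK293T reporter cells (2,000/well) expressing ATAD5 fused to luciferase. After 16 hr at 37C, 5% CO2, Amplite was added for 30 min at room temperature and luminescence was measured.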

[3] = qHTS assay for small molecule agonists of the p53 signaling pathway - cell viability (AID 651633; calls by dose curve; note: nearly all actives have a fitted effect of over 30% in size; note: potency is the fitted concentration of half-maximal effect)
Summary of the method: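 p53RE-bla cells, seeded at 4,000 per well and rested 5 h at 37 C/5% CO2, received compounds in DMSO for 16 h at 37 C. CellTiter-Glo was then added, and luminescence was read after 30 min at room temperature to gauge cytotoxicity.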

[4] = qHTS assay for small molecules that induce genotoxicity in human embryonic kidney cells expressing luciferase-tagged ATAD5 - cell viability (AID 651634; calls by dose curve; note: nearly all actives have a fitted effect of over 25% in size)
Summary of the method: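 Quantitative high-throughput format. HEK293T cells expressing ATAD5 fused to luciferase were plated at 2,000 cells/well and treated 15.5 hr with compound versus DMSO. Viability was determined by fluorescent live-cell protease substrate, 30 min at 37C.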

[5] = qHTS assay for small molecule disruptors of the mitochondrial membrane potential - cell viability (AID 720634; calls by dose curve; note: nearly all actives have a fitted effect of over 20% in size; note: potency is the fitted concentration of half-maximal effect)
Summary of the method: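 Same-well counter-screen: following the MMP dye addition, CellTiter-Glo was added to 1 hr compound-treated HepG2 cells and luminescence read after 30 min at room temperature.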

[6] = qHTS assay to test for compound auto fluorescence at 590 nm (red) in HepG2 cells (AID 720674)
Summary of the method: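 Compound auto-fluorescence is scored relative to Rose Bengal sodium, measured at 540/590 nm in live HepG2 cultures after 1 hr compound contact (37 C, 5% CO2).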

[7] = qHTS assay to test for compound auto fluorescence at 535 nm (green) in HepG2 cells (AID 720675)
[8] = qHTS assay to test for compound auto fluorescence at 460 nm (blue) in HEK293 cells (AID 720678)
Summary of the method: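 HEK293, 2,000 cells/well, 10% dialyzed FBS; attach 4-5 hr 37C; pin compound or DMSO; o/n 37C/5% CO2; fluorescence 405/460 nm; triamterene-equivalent units.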

[9] = qHTS assay to test for compound auto fluorescence at 590 nm (red) in HEK293 cells (AID 720679)
Summary of the method: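 Intensity at 540nm excitation and 590nm emission is reported as Rose Bengal sodium-equivalent autofluorescence. Measurements followed overnight exposure (37C, 5% CO2) of HEK293 cells, 2,000 per well, to 23 nL compound.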

[10] = qHTS assay to test for compound auto fluorescence at 535 nm (green) in HEK293 cells (AID 720680)
[11] = qHTS assay to test for compound auto fluorescence at 460 nm (blue) in HEK293 cell free culture (AID 720681)
Summary of the method: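 Test compounds were pinned into cell-free culture medium (DMEM with 10% FBS) and fluorescence was read directly at Ex/Em 405/460 nm. Signals were expressed as fluorescence equivalents of triamterene, with DMSO vehicle as control.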

[12] = qHTS assay to test for compound auto fluorescence at 535 nm (green) in HEK293 cell free culture (AID 720682)
Summary of the method: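 Fluorescein serves as the green reference fluorophore; each compound's intrinsic emission at 535 nm (excitation 485 nm) is reported as an equivalent amount of that dye, measured in serum-containing DMEM without cells.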

[13] = qHTS assay to test for compound auto fluorescence at 590 nm (red) in HEK293 cell free culture (AID 720683)
Summary of the method: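 Tox21 10K library compounds were pinned into cell-free DMEM with 10% FBS and fluorescence was read at excitation 540 nm. Activity is expressed as Rose Bengal sodium equivalency.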

[14] = qHTS assay to test for compound auto fluorescence at 590 nm (red) in HepG2 cell free culture (AID 720684)
Summary of the method: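 Readout: intrinsic compound fluorescence at 590 nm emission after 540 nm excitation, scaled to Rose Bengal sodium. Matrix was cell-free MEM with 10% FBS; DMSO vehicle wells served as control.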

[15] = qHTS assay to test for compound auto fluorescence at 535 nm (green) in HepG2 cell free culture (AID 720686)
[16] = qHTS assay to test for compound auto fluorescence at 460 nm (blue) in HepG2 cells (AID 720687)
Summary of the method: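 Cells (2,000/well in MEM with 10% FBS) attached overnight at 37 C, then were exposed to compound or DMSO for 1 hr at 37 C, 5% CO2. Fluorescence read at Ex/Em 405/460 nm, expressed as triamterene-equivalent signal.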

[17] = molecular target: Glucocorticoid receptor (Homo sapiens) (UniProt P04150); assay: qHTS assay to identify small molecule agonists of the glucocorticoid receptor (GR) signaling pathway (AID 720691; active = well fitted activation curve with a large enough effect in the signal ratio in the repeat runs, not every such curve was filed as active; the % refers to the signal ratio; note: potency is the fitted concentration of half-maximal effect)
Chain of Glucocorticoid receptor (Homo sapiens) (P04150 whole entry, looked up): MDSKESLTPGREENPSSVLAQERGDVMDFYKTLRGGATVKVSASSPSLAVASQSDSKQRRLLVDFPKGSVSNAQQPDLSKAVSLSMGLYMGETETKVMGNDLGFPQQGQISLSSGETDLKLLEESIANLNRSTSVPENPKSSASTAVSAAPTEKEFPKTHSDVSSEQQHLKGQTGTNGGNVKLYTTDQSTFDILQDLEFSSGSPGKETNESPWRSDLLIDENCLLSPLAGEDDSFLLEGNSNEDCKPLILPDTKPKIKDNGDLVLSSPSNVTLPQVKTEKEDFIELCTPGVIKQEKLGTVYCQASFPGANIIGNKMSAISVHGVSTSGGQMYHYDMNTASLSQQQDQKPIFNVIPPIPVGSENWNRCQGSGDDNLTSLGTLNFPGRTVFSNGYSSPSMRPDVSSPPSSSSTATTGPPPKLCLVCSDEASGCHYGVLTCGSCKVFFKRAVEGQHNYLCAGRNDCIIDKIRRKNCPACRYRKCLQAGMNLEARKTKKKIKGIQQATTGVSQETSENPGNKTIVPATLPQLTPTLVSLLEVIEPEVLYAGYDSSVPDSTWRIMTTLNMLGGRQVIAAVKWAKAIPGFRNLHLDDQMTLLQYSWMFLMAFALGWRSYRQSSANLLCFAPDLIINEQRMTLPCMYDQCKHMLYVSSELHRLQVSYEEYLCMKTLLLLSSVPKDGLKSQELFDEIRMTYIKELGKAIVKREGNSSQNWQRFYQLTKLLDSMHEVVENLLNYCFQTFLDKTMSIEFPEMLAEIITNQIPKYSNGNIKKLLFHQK
Summary of the method: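 A HeLa cervical cancer line expressing GR and a glucocorticoid response element-driven beta-lactamase gene is treated with compounds for 18 h; LiveBLAzer B/G FRET substrate is then applied and fluorescence read.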

[18] = molecular target: Glucocorticoid receptor (Homo sapiens) (UniProt P04150); assay: qHTS assay to identify small molecule antagonists of the glucocorticoid receptor (GR) signaling pathway (AID 720692; active = well fitted inhibition curve with a large enough effect in the signal ratio in the repeat runs, not every such curve was filed as active; the % refers to the signal ratio)
Summary of the method: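 GRE-bla HeLa line, dex-stimulated (5 nM final). Compound exposure 18 h, 37 C. Beta-lactamase FRET read after 2 h RT substrate.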

[19] = qHTS assay to test for compound auto fluorescence at 460 nm (blue) in HepG2 cell free culture (AID 720685)
Summary of the method: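 Cell-free plates of MEM plus 10% FBS received 23 nL compound or DMSO vehicle; blue-channel (405/460 nm) intensity scored against triamterene as reference fluorophore.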

[20] = qHTS assay for small molecule disruptors of the mitochondrial membrane potential (AID 720635); note: potency is the fitted concentration of half-maximal effect
Summary of the method: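 HepG2 cells (2,000/well) attached overnight at 37C, then took compound for 1 hr at 37C, 5% CO2. Mito-MPS dye was added for 30 min; fluorescence was read at 490/535 nm (monomers) and 540/590 nm (aggregates).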

Structure (SMILES)	Potency [1]	Potency [2]	Potency [3]	Potency [4]	Potency [5]	outcome [6]	outcome [7]	outcome [8]	outcome [9]	outcome [10]	outcome [11]	outcome [12]	outcome [13]	outcome [14]	outcome [15]	outcome [16]	Potency [17]	Potency [18]	outcome [19]	Potency [20]
C=CCOC(=O)C(C)(C)OC(=O)c1cc(-n2c(=O)cc(C(F)(F)F)n(C)c2=O)ccc1Cl	inactive	inactive	inactive	inactive	inactive	inactive	inactive	inactive	inactive	inactive	inactive	inactive	inactive	inactive	inactive	inactive	inactive	inactive		
OC[P+](CO)(CO)CO	inactive	inactive	inactive	inactive	inactive	inactive	inactive	inactive	inactive	inactive	inactive	inactive	inactive	inactive	inactive	inactive	inactive	inactive	inactive	
CCCCCl	inactive		inactive	inactive	inactive	inactive	inactive	inactive	inactive	inactive	inactive	inactive	inactive	inactive	inactive	inactive	inactive	inactive	inactive	
c1ccc2c(c1)-c1cccc3cccc-2c13	inactive		inactive	inactive		inactive	inactive	inactive	inactive	inactive	inactive	inactive	inactive	inactive	inactive	inactive			inactive	61.7 µM (active) and 61.1 µM (active)
CCCCC(CC)COC(=O)c1c(Br)c(Br)c(Br)c(Br)c1C(=O)OCC(CC)CCCC (stereo not given)	inactive	inactive	inactive	inactive	inactive	inactive	inactive	inactive	inactive	inactive	inactive	inactive	inactive	inactive	inactive	inactive	33.8 µM (active)	inactive		
CC(Cc1ccccc1)NCc1ccccc1Cl (stereo not given)	inactive	inactive	inactive	inactive	inactive	inactive	inactive	inactive	inactive	inactive	inactive	inactive	inactive	inactive	inactive	inactive	inactive	inactive	inactive	
CCCCNC(=O)OCC#CI	68.6 µM (active)	inactive	60.8 µM (active)		8.59 µM (active) and 27.3 µM (active)	inactive	inactive	inactive	inactive	inactive	inactive	inactive	inactive	inactive	inactive	inactive			inactive	4.31 µM (active) and 6.86 µM (active)
